Most compounds without a hit are left out; they make up all but 10% or so of the library.
HEK293 tox = HEK 293 cell cytotoxicity. Potency, µM (doses to about 115 µM), without a hit: top-dose activity change, negative = cytotoxicity, most hits filed as inhibitors. 94,000 compounds, 6.6% hits. HEK 293 viability, ATP luminescence (CellTiter-Glo), 48-72 h; also: nearly all actives have a fitted effect of over 60% in size
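CellTiter-Glo luminescence (cellular ATP) was read after 48 or 72 hr of compound exposure at 37 degree Celsius. Cells were HEK 293 plated at 250 cells/well.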
Luciferase inh = inhibitors of firefly (Photinus pyralis) luciferase; AID 1347043; P08659; 76,000 compounds, 2.5% hits; Potency, µM (top dose mostly 115 µM), hits mostly inhibitors; purified P. pyralis luciferase, luminescence, biochemical; also: nearly all actives have a fitted effect of over 65% in size
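Purified P. pyralis luciferase (10nM final) in 50mM Tris acetate pH 7.5, 10mM Mg acetate, 0.01% Tween-20, 0.05% BSA with 10uM D-luciferin and 10uM ATP. Compounds titrated qHTS. Luminescence imaged on CCD.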
3T3 cytotox = kills NIH 3T3 cells | NIH 3T3 viability, CellTiter-Glo ATP luminescence, 48-72 h | AID 1345082 | 94,000 compounds, 4.3% hits | Potency, µM (series often up to 96.7 µM), for inactives: at the top dose activity change, negative = cytotoxicity, actives largely listed as inhibitors; also: nearly all actives have a fitted effect of over 55% in size
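Mouse fibroblast NIH 3T3 cells, 400 per well, received compound via pintool and were incubated for 48 or 72 hr prior to CellTiter-Glo ATP luminescence measurement.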
NPR1 antag = antagonists of human natriuretic peptide receptor Npr1; HEK293 hNpr1 GloSensor cGMP, ANP-stimulated luminescence; P16066; AID 1347048; 76,000 compounds, 1.6% hits; Potency, µM (titrated, usually from 46.3 µM), for inactives: at the highest dose activity change, negative = inhibition, most hits filed as inhibitors; calls by dose curve; also: nearly all actives have a fitted effect of over 60% in size
Target sequence (P16066 whole entry, looked up): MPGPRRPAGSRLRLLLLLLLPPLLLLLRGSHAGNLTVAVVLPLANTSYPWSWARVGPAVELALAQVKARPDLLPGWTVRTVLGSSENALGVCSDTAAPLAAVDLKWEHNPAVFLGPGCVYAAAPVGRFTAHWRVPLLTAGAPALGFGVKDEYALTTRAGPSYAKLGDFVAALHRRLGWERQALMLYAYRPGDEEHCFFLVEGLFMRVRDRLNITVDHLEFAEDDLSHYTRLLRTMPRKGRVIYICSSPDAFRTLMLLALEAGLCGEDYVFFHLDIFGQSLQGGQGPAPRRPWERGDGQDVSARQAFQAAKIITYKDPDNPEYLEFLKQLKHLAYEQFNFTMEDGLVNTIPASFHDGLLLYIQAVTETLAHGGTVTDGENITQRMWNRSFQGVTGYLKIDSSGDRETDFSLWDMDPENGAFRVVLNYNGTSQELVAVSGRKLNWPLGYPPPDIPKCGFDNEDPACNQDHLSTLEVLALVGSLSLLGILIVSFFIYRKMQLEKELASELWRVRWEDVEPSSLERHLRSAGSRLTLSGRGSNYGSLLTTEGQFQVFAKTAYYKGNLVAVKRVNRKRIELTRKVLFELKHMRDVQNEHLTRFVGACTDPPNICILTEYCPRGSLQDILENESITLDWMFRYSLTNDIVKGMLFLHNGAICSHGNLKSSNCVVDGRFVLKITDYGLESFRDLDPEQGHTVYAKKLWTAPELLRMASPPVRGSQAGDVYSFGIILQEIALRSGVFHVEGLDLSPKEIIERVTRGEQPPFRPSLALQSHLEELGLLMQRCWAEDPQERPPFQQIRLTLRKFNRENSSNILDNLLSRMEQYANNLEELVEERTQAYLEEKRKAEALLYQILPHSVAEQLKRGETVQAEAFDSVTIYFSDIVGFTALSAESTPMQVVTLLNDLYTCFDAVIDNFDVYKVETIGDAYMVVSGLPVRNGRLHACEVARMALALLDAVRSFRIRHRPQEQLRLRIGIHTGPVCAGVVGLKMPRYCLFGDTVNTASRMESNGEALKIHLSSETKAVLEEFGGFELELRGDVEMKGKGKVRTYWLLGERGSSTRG
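HEK293 cells stably expressing human Npr1 and cGMP GloSensor pGS-40F, loaded 2 h with 2% GloSensor reagent, given compound 30 min at room temperature. Luminescence read before and 20 min after 0.1 nM hNppA.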
GPT2 inh = blocks human glutamate pyruvate transaminase 2; Q8TD30; Recombinant GPT2, coupled pyruvate oxidase/HRP Amplex Red fluorescence; Potency, µM (doses to about 57.7 µM), without a hit: at the highest dose activity change, negative = inhibition, usual class: inhibitors; 100,000 compounds, 0.25% hits; AID 1671188; also: nearly all actives have a fitted effect of over 60% in size
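Recombinant GPT2 (10ng/uL) with 250uM a-KG and 2mM L-alanine, 30 min at room temperature, in HEPES pH 7.5 buffer. Pyruvate detected by pyruvate oxidase/HRP/Amplex Red fluorescence after 30 min in the dark; AOA (50uM) as positive control.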
Active calls of the source: *; i = inactive; ? = inconclusive; · = no result shown; ! = not active in a repeat; [ ] = another dose, or the depositor's remark. Unless noted, calls follow the shape of the dose curve; as a rule, active = well fitted curve in the direction sought with a large enough effect; inconclusive = small, poorly fitted or top-dose-only effect, or another doubt; inactive = no such curve, though single readings can be large; an effect the other way counts as inactive or inconclusive. % is scaled to controls: 0 for no effect and ±100 for the full control effect; potency is read from the fitted curve at half-maximal effect.

SMILES	HEK293 tox	Luciferase inh	3T3 cytotox	NPR1 antag	GPT2 inh
O=C(c1cc2ccccc2[nH]1)N1CCC2(C1)NC(=O)N(Cc1ccc(Cl)cc1)C2=O (stereo not given)	35µM*	?	?	-8%	1%
COc1ccc(-c2noc(-c3nc(-c4ccc(OC)c(OC)c4)no3)n2)cc1OC	-1%	i	i	1%	i
CNC(=O)c1cccc(-c2cnc3[nH]cc(CC(=O)NC4CCC4)c3c2)c1	?	?	40µM*	2%[70.6 µM]	i
NC(=O)[C@@H]1CN(C(=O)c2cocn2)C[C@H]1COc1ccccc1	-1%	i	1%	-10%	i
CN1c2cc(C(=O)NC3CCN(Cc4ccccc4)CC3)ccc2C(=O)N2CCCCC21 (stereo not given)	?	i	-14%	0%	-1%
O=C(NCC(F)(F)F)c1cn2cc(-c3cccc(C(F)(F)F)c3)sc2n1	?	·	?	·	i
O=C(NC1CC1)C1CCCCN1Cc1ccc(-c2ccsc2)cc1 (stereo not given)	?	·	79µM*	·	5%[88.5 µM]
O=C(NCCN1CCOCC1)c1ccc(-c2ccc(N3CCCCC3)nc2)cc1	?	32µM*	?	-11%	i
CC1=C[C@@H](CNCCN2CCOCC2)[C@H](C(C)C)C[C@H]1Cc1nnc(-c2ccccc2)o1	?	i	?	0%	-3%
CCOc1ccc2c(n1)CCN(C(=O)c1ccc(C)cc1)C2	-8%	i	-20%	-11%	-1%
O=C1NC(=NC2CCCC2)C2(CCN(CC3CCCCC3)C2)N1c1cc(F)cc(F)c1 (stereo not given)	35µM*	·	?	·	i
COc1ccc(-c2cc(N3CCCC(NC(=O)c4ccc(C)cc4C)C3)n[nH]2)cc1 (stereo not given)	?	16µM*	-18%	-16%	-10%
COc1cccc(-c2cc3c(ccn3C(C)C)c(C(=O)NCc3c(C)cc(C)[nH]c3=O)n2)c1	?	i	?	-1%	i
O=C1NC(=NC2CCCC2)C2(CCN(Cc3ccccc3)C2)N1c1cc(F)cc(F)c1 (stereo not given)	?	·	?	·	i
Cc1ccc(CN2CC[C@H](c3nnc(-c4ccccc4)o3)C2)cc1	?	?	?	1%[70.6 µM]	-1%[88.5 µM]
COc1cc(OC)cc(C(=O)N2CCCN(c3cc(-c4ccc(C)c(C)c4)[nH]n3)CC2)c1	?	i	?	-15%	?
COc1ccc(-c2cc(C(=O)NCc3c(C)cc(C)[nH]c3=O)c3c(c2)N(C(C)C)CCO3)cc1	28µM*	i	?	-5%	-13%
O=c1c2c(n(Cc3cccnc3)n1CCc1ccccc1)CN(Cc1cccc(O)c1)CC2	-6%	i	?	-1%	2%
CN1CCc2cc(Cl)c(O)cc2[C@@H](c2cccc3c2OCC3)C1	·	·	·	·	2%
O=C(CCn1ccn2nc3c(c2c1=O)CCCC3)NCc1ccc(F)cc1Cl	8%	i	i	0%	-6%
CC(=O)N1CC2(CCN(Cc3c[nH]c4ccccc34)CC2)Cc2ccccc21	?	·	?	·	-32%
O=[S+]([O-])(NC1CCN(Cc2cccc(-c3ccc(F)c(F)c3)c2)CC1)c1cccs1	35µM*	·	?	·	·
CCCCCC(=O)Nc1nc2c(s1)C[C@@H]1[C@](C)(CO)[C@H](O)CC[C@@]1(C)[C@@H]2CC(=O)N[C@H](C)c1ccccc1	40µM*	i	?	1%	-8%
COCCN1Cc2ccc(NCc3ccccc3)nc2C(C)(C(=O)NC2COC2)C1 (stereo not given)	?	i	?	7%[70.6 µM]	-9%[88.5 µM]
O=C(c1ccnc(-c2ccccc2-c2ccccc2)c1)N1CCCC1	?	i	35µM*	1%	i
SMILES	HEK293 tox	Luciferase inh	3T3 cytotox	NPR1 antag	GPT2 inh
Cc1nc2c(c(N3CCCC(COc4cccc(F)c4)C3)n1)CCNCC2 (stereo not given)	22µM*	i	?	-5%	2%[11.5 µM]
O=C1Nc2ccc(-c3ccsc3)cc2C(=O)N2C[C@@H](NS(=O)(=O)c3ccc(F)cc3)C[C@@H]12	-15%	i	-23%	4%	-3%
COc1cccc(C(CC(=O)NCc2ccc3c(c2)OCO3)c2c[nH]c3ccccc23)c1OC (stereo not given)	?	i	?	0%	i
Cc1noc2c(NCc3ccncc3)cc(-c3cccc(C(F)(F)F)c3)nc12	71µM*	i	50µM*	-2%[70.6 µM]	-14%[88.5 µM]
COC(=O)[C@@H](C)NC(=O)[C@@H]1CN(C(=O)c2cccc(F)c2)CCN1C(=O)C1CCCCC1	-15%	i	-4%	4%	-8%
O=C(C1CCCC1)N1CC2(CCN(Cc3ccc(Cl)cc3)C2)OCc2ccccc21 (stereo not given)	?	·	?	·	-4%
COc1ccc(/C=C/CN2CCC(CCC(=O)Nc3ccccc3Cl)CC2)cc1	?	i	79µM*	1%	-9%
COc1ccc(C(=O)NCCC2CCN(C(=O)Nc3ccc(C)cc3)CC2)cc1	2%	?	-21%	-21%	i
Cc1ncsc1CN1CCC(N2CC3(CCCCC3)C2c2ccccc2)CC1 (stereo not given)	45µM*	·	?	·	-4%
O=C(c1ccccc1Cl)N1CCC(n2cc(-c3nc(-c4ccccc4)no3)nn2)CC1	?	i	-24%	?	i
COCC1CN(Cc2ccc(C(C)C)cc2)CC12CCNCC2 (stereo not given)	45µM*	i	?	-10%	i
O=[N+]([O-])c1cccc(-c2noc([C@@H]3Cc4nc[nH]c4CN3)n2)c1	?	45µM*!	-28%[174 µM]	2%[70.6 µM]	1%[88.5 µM]
COc1ccc(-c2ccc3c(c2)C(=O)N2CC[C@H](NC(=O)C4CCCC4)[C@H]2C(=O)N3)cc1	-25%[172 µM]	22µM*	?	-3%[70.6 µM]	-4%[88.5 µM]
CC(=O)Nc1ccccc1-c1cn(C)c(=O)n2cc(COc3ccc(Cl)cc3)nc12	?	i	100µM*	-4%[70.6 µM]	-28%[88.5 µM]
O=C(NCCc1noc(C2CC2)n1)c1ccc(Cl)s1	-4%	i	i	-2%	i
Cc1cccc(OCCc2noc(C3CCCN3C(=O)C3CCCC3)n2)c1 (stereo not given)	?	i	?	-26%	i
Cc1nc(CCNc2cc(C3CC(O)C3)ncn2)sc1C (stereo not given)	-23%	?	-16%	?	i
CC(C)C(=O)Nc1ccc(C2(C(=O)NCc3ccc(F)c(Cl)c3)CCC2)cc1	79µM*	i	35µM*	-2%	-5%
CC(C)(C)C1CCC2(CC1)NC(=O)N(CC(=O)Nc1ccc3c(c1)OCCO3)C2=O (stereo not given)	?	?	28µM*	0%	-3%
c1ccc(CN2CCC[C@H]2c2nc(-c3ccc(-n4ccnc4)nc3)no2)cc1	89µM*	i	?	-3%[70.6 µM]	-21%[88.5 µM]
CC(C)C[C@@H]1N[C@H](C(=O)NCc2ccccc2)Cc2cn(Cc3ccncc3)c3cccc1c23	?	i	?	-5%	-3%
COc1ccc(O[C@H]2COCCN(S(=O)(=O)c3ccc(OC)cc3)C2)cc1	?	i	?	-1%[70.6 µM]	-10%[88.5 µM]
CNC(=O)[C@@H](c1ccc(OC)cc1)N1CCC[C@H]1C(=O)N1CCC(C)CC1	-10%[172 µM]	i	1%[138 µM]	0%[70.6 µM]	i
CCN(CC1CCN(C2CCN(C)CC2)CC1)C(=O)c1ccc(-c2ccccc2)cc1	22µM*	i	28µM*	7%	-12%

Bioassay records from PubChem.
